Cruzain Triton = cruzain (T. cruzi) inhibition with detergent. AID 1478. purified cruzain, Z-FR-AMC fluorescence, 0.01% Triton. hit rate 0.43% among 200,000. Potency, µM, most hits filed as inhibitors; further: nearly all actives have a fitted effect of over 40% in size
Target sequence (P25779 123-467 limits assumed): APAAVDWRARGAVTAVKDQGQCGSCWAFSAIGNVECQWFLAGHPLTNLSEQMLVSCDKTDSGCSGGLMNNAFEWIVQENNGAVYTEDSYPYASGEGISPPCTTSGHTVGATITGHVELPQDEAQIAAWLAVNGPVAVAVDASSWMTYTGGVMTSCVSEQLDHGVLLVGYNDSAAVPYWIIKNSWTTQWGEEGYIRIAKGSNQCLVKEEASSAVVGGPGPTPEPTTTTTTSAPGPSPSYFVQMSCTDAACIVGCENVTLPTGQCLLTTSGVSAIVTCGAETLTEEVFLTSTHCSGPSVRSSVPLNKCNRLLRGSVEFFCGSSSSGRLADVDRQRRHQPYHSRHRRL
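Cruzain (1.5 nM) preincubated 15 min at RT with compound in 100 mM sodium acetate pH 5.5, 5 mM DTT, 0.01% Triton X-100. Reaction started with 2 uM Z-FR-AMC; AMC fluorescence (ex 360/em 450 nm) change over 60 s gave rate.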
Cruzain inh noDet = inhibitors of Trypanosoma cruzi cruzain without detergent. hit rate 2.3% among 200,000. Potency, µM, actives largely listed as inhibitors. purified cruzain, Z-FR-AMC fluorescence, no detergent. P25779; further: nearly all actives have a fitted effect of over 40% in size
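Detergent-free condition (0.00005% Triton X-100) in acetate buffer pH 5.5 with DTT. 1.5 nM enzyme and compound were pre-mixed 15 min, then 2 uM Z-FR-AMC substrate added; reaction progress from fluorescence change between first and third reads (60 s).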
Of the large screens only hits and unclear results are named; the others gave an inactive call. Rows were chosen to be rich in hits. Some 2.4% of all compounds tested hit in one or more screens of this group. The call rests on the fitted dose curve; in most records, active means well fitted curve in the direction sought with a large enough effect; inconclusive means small, poorly fitted or top-dose-only effect, or another doubt; inactive means no such curve, though single readings can be large; an effect the other way counts as inactive or inconclusive.

Clc1ccc(C2=NNC(=NCC3CCCO3)SC2)cc1 (configuration not stated)	none
C(=N\Nc1nc(-c2ccccc2)cs1)/c1ccco1	Cruzain inh noDet inconclusive
C=CCS/C(=N\n1cnc2ccccc2c1=O)N(CC)CC	none
CC(NC(=O)CN1C(=O)COc2ccc(Cl)cc21)c1ccccc1 (configuration not stated)	none
Cc1ccc(-c2nn(-c3ccccc3)cc2C(=O)OCC(=O)Nc2ncc(Cl)cc2Cl)cc1	Cruzain inh noDet 31.6µM
COc1ccc(C2CC(c3cccs3)=NN2c2nc(-c3ccccc3)cs2)cc1OC (configuration not stated)	Cruzain inh noDet 7.94µM
O=C(CN(c1ccc(Cl)c(Cl)c1)S(=O)(=O)c1ccccc1)N1CCc2ccccc2C1	none
CCOC(=O)c1c(NC(=O)Cn2cnc([N+](=O)[O-])n2)sc2c1CCC(C)C2 (configuration not stated)	none
Cc1ccc(SCC(=O)Nc2ccc(N3CCN(c4ccccc4)CC3)c(F)c2)cc1	Cruzain inh noDet 10µM
Cc1ccc(CNC(=O)c2sc3nc(-c4ccc(F)cc4)ccc3c2N)cc1	none
CCCc1nc(SCC(=O)N2CCCC2)c2ccccc2n1	none
CCOc1ccc(N2CC(=O)N(c3ccc(OCC)cc3)CC2=O)cc1	none
C=C(C)C1Cc2c(C)nn(-c3cccc4ccccc34)c2C1 (configuration not stated)	none
CCCCNc1cc(C)nc(NCc2ccccc2)n1	none
O=C(N/N=C/CCc1ccccc1)c1ccc(CN2c3cccc4cccc(c34)S2(=O)=O)cc1	Cruzain inh noDet inconclusive
COc1ccc2c(c1)c1nnc(SC)nc1n2C	none
O=C(Cn1c(=O)n(Cc2ccc(C(=O)NCc3ccccc3Cl)cc2)c(=O)c2ccccc21)Nc1ccc(F)c(Cl)c1	Cruzain inh noDet 7.94µM
Cc1ccc(SCc2cc(=O)[nH]c(N3CCOCC3)n2)cc1	none
O=S(=O)(c1ccc(Cl)c(F)c1)N1CCC(c2nc(-c3ccncc3)no2)CC1	none
CCc1ccc(NC(=O)Cn2c(=O)n(CCCC(=O)NCc3ccccc3Cl)c(=O)c3ccccc32)cc1	none
O=C(Nc1ccc(S(=O)(=O)N(Cc2ccccc2)c2ccccc2)cc1)c1ccc([N+](=O)[O-])cc1	none
Cn1c(=O)c2c(nc(N/N=C/c3ccc(OC(=O)c4ccco4)cc3)n2Cc2ccc(F)cc2)n(C)c1=O	Cruzain inh noDet inconclusive
Cc1cccc(Cc2cnc(NC(=O)CN3C(=O)/C(=C/c4ccccc4)SC3=S)s2)c1	Cruzain inh noDet inconclusive
CC(=O)c1ccc2c(c1)C1C=CCC1C(c1ccncc1)N2 (configuration not stated)	none
N#C/C(=C\c1ccc(-c2cccc(C(F)(F)F)c2)o1)C(=O)Nn1cnnc1	none
O=C(Nc1nnc(C2CC2)s1)C1Cc2ccccc2CN1S(=O)(=O)c1cccs1 (configuration not stated)	Cruzain inh noDet inconclusive
CCCCOC(=O)Cn1c(=O)c2c(nc3n2CCCCN3c2ccc(C)cc2)n(C)c1=O	Cruzain Triton 25.1µM
Cn1c(=O)c2c(nc(N/N=C/c3ccc(OC(=O)c4ccco4)cc3)n2Cc2ccccc2Cl)n(C)c1=O	Cruzain Triton inconclusive, Cruzain inh noDet 31.6µM
COc1ccc(NC(=O)C2CCCN2S(=O)(=O)c2ccc3c(c2)CCC(=O)N3)cc1Cl (configuration not stated)	none
O=C(Cn1c(=O)n(Cc2ccc(C(=O)NCc3ccccc3Cl)cc2)c(=O)c2ccccc21)Nc1ccc(F)cc1	Cruzain inh noDet 12.6µM
COc1ccc(/C=C/C(=O)Oc2ccc(/C=N\NC(=O)c3ccc(F)cc3)cc2)cc1	Cruzain inh noDet 7.94µM
Cc1ccc(C(=O)NCC(=O)OCC(=O)c2ccc(C)c([N+](=O)[O-])c2)cc1	Cruzain Triton 16µM, Cruzain inh noDet 13µM
CC1=C(C(=O)Nc2cc(Cl)ccc2C)C(c2ccccc2F)n2ncnc2N1 (configuration not stated)	none
COc1ccc(-c2cc(C(=O)OCC(=O)c3ccc(C)c([N+](=O)[O-])c3)c3ccccc3n2)cc1	Cruzain inh noDet 10µM
COc1cc(NS(=O)(=O)c2ccc(OC)c(OC)c2)cc(OC)c1	none
CC(=O)Nc1cc(C(=O)NCc2ccc(C)cc2)ccc1Sc1ccc(C)cc1	none
O=c1/c(=C\c2cccn2-c2ccccc2)sc2nc3ccccc3n12	Cruzain inh noDet inconclusive
CCCCNC(=S)N(C)/N=C/c1sc(N2CCCCC2)nc1-c1cccs1	none
O=C1OC(c2ccco2)=N/C1=C\c1ccc(-c2cccc(C(F)(F)F)c2)o1	Cruzain inh noDet 12.6µM
COC(=O)c1sc2nc(SCc3ccccc3C)n(N)c(=O)c2c1C	Cruzain inh noDet 31.6µM
O=C(c1cccs1)N1CCc2c([nH]c3ccccc23)C1c1ccc(Cl)cc1 (configuration not stated)	Cruzain inh noDet inconclusive
O=C(O)Cc1sc(Nc2ccccc2)nc1-c1ccccc1	none
Cc1cc(Cl)ccc1NC(=O)CCC(=O)O	none
CCOC(=O)c1cc(-c2ccccc2)sc1NC(=O)CC	none
CC(=O)c1ccc2c(c1)C1C(Cl)C(Sc3ccccc3[N+](=O)[O-])CC1C(c1ccccc1[N+](=O)[O-])N2 (configuration not stated)	Cruzain inh noDet 3.2µM
O=C(CCNS(=O)(=O)c1c(Cl)cccc1Cl)OCC(=O)c1ccccc1F	none
O=C(Cc1csc(-c2ccccc2)n1)NCc1ccc(F)cc1	none
CSc1ccc(/C=C(\NC(=O)c2ccc(C)cc2)C(=O)Nc2cccc(C)c2)cc1	Cruzain inh noDet 7.9µM
COc1ccc(-c2nn(-c3ccccc3)cc2C(=O)OCC(=O)c2ccc(C)c([N+](=O)[O-])c2)cc1	Cruzain inh noDet 25.1µM
Cc1noc(/C=C/c2cccs2)c1S(=O)(=O)N1CCC(C(=O)NCc2ccc(Cl)cc2)CC1	none
